Screens: PubChem, several laboratories
SMARCA2 act – increases SMARCA2 function in MMTV reporter cells | MG213 cells, MMTV-luciferase reporter, dexamethasone, overnight | AID 652017 | hit rate 1% among 370,000 | activation, % at 9.1 µM; in the data active = activation above about 7.8%
Exocytosis inh – lytic granule exocytosis inhibition | hit rate 0.66% among 360,000 | TALL-104 LAMP-1 surface exposure, flow cytometry; cells stimulated with thapsigargin and PMA | AID 651702 | inhibition, % at 10 µM;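 active = inhibition above about 55%, limit read from the data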
ALR inh – blocks human ALR sulfhydryl oxidase activity; P55789; purified ALR, DTT oxidation, H2O2 HRP-luminol luminescence; inhibition, % (no concentration beside the values); hit rate 3.8% among 290,000; AID 485317;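 active = mean replicate inhibition above about 79%, with every replicate also reaching it, limit read from the data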
M18AAP inhibitor – blocks P. falciparum M18 aspartyl aminopeptidase. recombinant PfM18AAP, H-Glu-NHMec fluorogenic cleavage. inhibition, % at 7.35 µM. hit rate 1.2% among 290,000. AID 1822;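 active = inhibition above the campaign mean inhibition over all tested compounds plus 3 SD, cut at about 28% in these data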
MIN6 prolif – inducers of beta-cell replication in MIN6 cells; MIN6 cells proliferation, ATPlite luminescence, 48 h; cells starved in 0.2% serum; 100% = growth in 10% serum; proliferation, % at 10 µM; hit rate 0.29% among 330,000; AID 2380;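 active = compounds whose signal lies at least 3.5 SD above the mean of all wells on their plate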
JMJD2C inh – inhibitors of human GASC-1 (JMJD2C) demethylase; Q9H3R0; GST-JMJD2C(1-420) H3K9me3 demethylation, DELFIA europium; inhibition, % at 2.35 µM; hit rate 0.069% among 330,000; AID 2099;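 active = more than half of a compound's replicate wells show inhibition beyond 50%, single wells judged on their own value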;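 also: signal counts dimethyl H3K9 product captured on neutravidin plate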
Target sequence (Q9H3R0 1-420 limits assumed): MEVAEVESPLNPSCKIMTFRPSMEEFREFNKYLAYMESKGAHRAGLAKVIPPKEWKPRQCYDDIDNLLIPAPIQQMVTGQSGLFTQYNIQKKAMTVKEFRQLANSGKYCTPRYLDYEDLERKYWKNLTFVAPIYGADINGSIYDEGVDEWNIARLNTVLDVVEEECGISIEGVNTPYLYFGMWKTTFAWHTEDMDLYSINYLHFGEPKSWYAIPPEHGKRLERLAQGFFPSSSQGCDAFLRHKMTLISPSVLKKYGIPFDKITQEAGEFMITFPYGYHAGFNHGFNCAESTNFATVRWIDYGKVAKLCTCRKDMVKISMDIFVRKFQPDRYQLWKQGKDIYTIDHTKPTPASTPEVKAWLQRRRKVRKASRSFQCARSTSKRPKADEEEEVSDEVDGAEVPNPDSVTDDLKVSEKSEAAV
Of the large screens only hits and unclear results are named; the others gave an inactive call. A selection: hits, their analogues and other compounds. The true share with any hit is near 5.4%.

O=C1N/C(=N\S(=O)(=O)Cc2ccccc2)S/C1=C/c1cc([N+](=O)[O-])ccc1O	ALR inh 97
CN1c2cccc3cccc(c23)N(C)C1c1cccs1	ALR inh 90.4
NC(=O)/C(=C/c1ccco1)NC(=O)c1ccc(Br)o1	M18AAP inhibitor 29
COc1cc2c(cc1OC)[C@@H](NC(=O)c1ccncc1)[C@H](C)[C@H]2c1ccccc1	none (no result: Exocytosis inh, ALR inh, M18AAP inhibitor, MIN6 prolif, JMJD2C inh)
O=C(c1ccncc1)c1ccc(N2CCN(C3CC(=O)N(Cc4cccs4)C3=O)CC2)cc1 (configuration not stated)	none (no result: ALR inh)
COc1cccc(-c2nc(CS(=O)(=O)CC(=O)NCc3ccc(Cl)cc3)c(C)o2)c1	none
COc1ccc(CCNC(=O)c2cc3cc(Cl)ccc3nc2N)cc1OC	none (no result: SMARCA2 act, ALR inh, M18AAP inhibitor, MIN6 prolif, JMJD2C inh)
Cc1csc(Nc2ccccc2)[n+]1-c1ccccc1	ALR inh 99
Cc1n[nH]c(=S)n(/N=C/c2cccc([N+](=O)[O-])c2)c1=O	none
CCOC(=O)C1=CCC(C(C)(C)C)N(S(=O)(=O)c2ccc(C)cc2)C1 (configuration not stated)	none (no result: ALR inh, M18AAP inhibitor, MIN6 prolif, JMJD2C inh)
COc1ccc(-c2cc3ccccc3[nH]2)cc1	none
CN(C)c1ccc(/C=C2\SC(N3CCCCC3)=NC2=O)cc1	ALR inh 99
CC(=O)N1CCC(c2c[nH]c3ccccc23)CC1	ALR inh 96
Cc1ccc(C(=O)NCC(=O)OC(C)C(=O)Nc2ccc(N(C)C)cc2)s1 (configuration not stated)	ALR inh 99
CCc1cc(C(=O)OC)c(NC(=O)CN2CCN(C(=O)c3ccco3)CC2)s1	none
Cc1cccc2nc(-c3ccco3)c(Nc3ccccc3)n12	none (no result: ALR inh)
COc1cccc(C(=O)N[C@H](C(=O)N2CCC[C@H]2C(=O)NCCc2ccccc2Cl)c2ccccc2)c1	none (no result: Exocytosis inh, ALR inh, M18AAP inhibitor, MIN6 prolif, JMJD2C inh)
O=S(=O)(c1ccccc1Br)N(Cc1cn(CC2CCCCC2)nn1)C1CC1	none (no result: Exocytosis inh, ALR inh, M18AAP inhibitor, MIN6 prolif, JMJD2C inh)
N#Cc1ccc(CSc2ccc(S(=O)(=O)N3CCCC3)cn2)cc1	ALR inh 92.6 (no result: M18AAP inhibitor)
COc1ccc(N/N=C(\C#N)C(N)=O)cc1	ALR inh 98.3
O=c1[nH]c(=O)c2nnc(N/N=C\c3ccc(O)cc3)nc2[nH]1	ALR inh 99.2
Cc1cc(-c2n[nH]c(=S)n2N=Cc2ccc(O)cc2)n[nH]1	none (no result: Exocytosis inh, ALR inh, M18AAP inhibitor, MIN6 prolif, JMJD2C inh)
Cc1ccc(OCCCC(=O)NCc2ccco2)c(C)c1	ALR inh 95.5 (no result: SMARCA2 act, Exocytosis inh)
Cc1ccc(-n2c(SCC(=O)Nc3ccc(S(=O)(=O)Nc4cc(C)nc(C)n4)cc3)nnc2-c2ccncc2)cc1	none (no result: Exocytosis inh, ALR inh, M18AAP inhibitor, MIN6 prolif, JMJD2C inh)
O=S(=O)(NCc1cn(Cc2ccccc2)nn1)c1ccccc1Br	none (no result: Exocytosis inh, ALR inh, M18AAP inhibitor, MIN6 prolif, JMJD2C inh)
COc1ccc(/C=N/NC(=O)CNC(=O)COc2ccccc2)cc1	none
Cc1ccc(NC(=O)Nc2ccc3c(c2)[C@]2(CC(=O)N(CC(C)C)C2c2ccccc2)C(=O)N3C)cc1Cl (some centres not stated)	none (no result: Exocytosis inh, ALR inh, M18AAP inhibitor, MIN6 prolif, JMJD2C inh)
CCOC(=O)N1CCC(NC(=O)CSCc2nc(-c3ccc(OCC)cc3)oc2C)CC1	ALR inh 99.2
COc1cccc(-c2nnc3sc(-c4ccco4)nn23)c1	none
Cc1cccc(C)c1Nc1c(-c2ccsc2)nc2ncccn12	ALR inh 98.2
CCCC(c1nnnn1Cc1ccco1)N1CCN(c2cc(Cl)ccc2C)CC1 (configuration not stated)	none
O=c1[nH]c(=S)[nH]c2sccc12	ALR inh 97.3
C/C(=N\NC(=O)c1ccc(N2CCCC2=O)cc1)c1ccc(O)cc1O	M18AAP inhibitor 28
Cc1nn(C)c(C(=O)Nc2cccc(Nc3ccccc3)c2)c1[N+](=O)[O-]	ALR inh 98
Nn1c(SCC(=O)N2CCOCC2)nnc1-c1n[nH]c2c1CCC2	none (no result: Exocytosis inh, ALR inh, M18AAP inhibitor, MIN6 prolif, JMJD2C inh)
COc1ccc(Nc2c(-c3ccc(OC)cc3)nc3cnccn23)cc1	ALR inh 98
O=C1/C(=C\c2ccccc2)CN(C(=O)CCN2CCCCC2)C/C1=C/c1ccccc1	Exocytosis inh 83 (no result: ALR inh, M18AAP inhibitor, MIN6 prolif, JMJD2C inh)
CN(C)C(=O)c1cc2c(c(-c3cccc(-c4ccccc4F)c3)n1)[C@@H](CCO)N(S(C)(=O)=O)C2	none (no result: ALR inh, M18AAP inhibitor, MIN6 prolif, JMJD2C inh)
Nc1ccc(C(=O)OCc2csc(-c3ccccc3)n2)cc1[N+](=O)[O-]	ALR inh 99
O=C(COC(=O)CCN1C(=O)c2ccccc2C1=O)Nc1ccc(S(=O)(=O)N2CCCC2)cc1	none (no result: ALR inh)
O=C(c1ccccc1Cl)N1CCSCCS1(=O)=O	none (no result: Exocytosis inh, ALR inh, M18AAP inhibitor, MIN6 prolif, JMJD2C inh)
Cc1c(CCOC(=O)c2ccccc2)sc[n+]1CC(=O)c1ccc(Br)cc1	Exocytosis inh 94.6 (no result: SMARCA2 act, ALR inh)
Fc1ccc(NC(=S)N2CCCc3ccccc32)cc1	ALR inh 89
Cc1cc(OCC(=O)NNC(=S)NC(=O)c2cccs2)ccc1Cl	none
CC(=O)Nc1ccc2c(c1)CCc1ccccc1-2	none
CN(C)C(=O)C[C@H]1CC[C@H]2[C@H](COc3ccc(NC(=O)C4CC4)cc3C(=O)N2C)O1	none (no result: Exocytosis inh, ALR inh, M18AAP inhibitor, MIN6 prolif, JMJD2C inh)
